Screening data from PubChem.
In the library only some 4.6% were active in any assay of this set; here they are far more common.
TIM10 inh = growth inhibitors of isogenic TIM10 control yeast, primary screen, counter-screen for tim10-1 yeast inhibitor project, luminescence, uHTS; S. cerevisiae TIM10 strain growth, BacTiter-Glo luminescence, 24 h; inhibition, % at 10 µM; actives 1.4% (n = 330,000);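 active means inhibition of 40% or more at the single tested concentration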;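 further: wild-type TIM10 isogenic control strain grown at permissive 25 °C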
PfHsp90 set2 = growth inhibition of PfHsp90-expressing yeast, primary screen, antimalarial PfHsp90 inhibitor project, S. cerevisiae, BacTiter-Glo luminescence, single point, set 2. BacTiter-Glo ATP, 48 h; yeast lacking PDR1 and PDR3 efflux regulators. inhibition, % at 9.4 µM. actives 0.32% (n = 310,000). AID 504621, 2011;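 active means every replicate shows inhibition above about 80%, whatever the replicate mean, limit read from the data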;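 further: 0% = DMSO neutral controls and 100% = 20 µM radicicol positive controls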
NLRP3 yeast inh = NALP3 inflammasome inhibitors in reconstituted yeast, primary screen, luminescence, uHTS | inhibition, % at 10 µM | actives 0.39% (n = 330,000) | AID 2825, 2010 | Yeast reconstituted NLRP3/ASC/caspase-1, beta-gal luminescence, 24 h;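 active means inhibition of 50% or more; inactive means inhibition below 50%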;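 further: plate controls were induced DMSO wells for no effect and uninduced yeast grown without galactose for full effect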
SKKanGAS inh = S. pyogenes SKKanGAS growth inhibitors in kanamycin, primary screen, streptokinase expression inhibitor project, SKKanGAS strain, BacTiter-Glo luminescence. 6 h. inhibition, % at 7.5 µM. actives 1.3% (n = 300,000);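 active means mean replicate score, as percent of positive control median, at least 50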;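 further: strain carries kanamycin resistance gene driven by streptokinase promoter and grows in 40 µg/ml kanamycin; loss of luminescence reflects streptokinase promoter inhibition or plain growth inhibition; 0% = median of DMSO wells and 100% = positive control at its reference dose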
tim23-1 inh = growth inhibitors of tim23-1 mutant yeast, primary screen, luminescence, uHTS. inhibition, % at 20 µM. AID 463212, 2010. S. cerevisiae tim23-1 growth, BacTiter-Glo luminescence, 24 h. actives 1.3% (n = 330,000);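 active means growth inhibition of the mutant yeast at or above 50%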;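 further: temperature-sensitive mutant grown at 25 °C; plate controls were DMSO-treated mutant yeast for no effect and medium wells lacking yeast for full effect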
tim10-1 inh = growth inhibitors of tim10-1 mutant yeast, primary screen, luminescence, uHTS; S. cerevisiae tim10-1 ts strain growth, BacTiter-Glo, 24 h; inhibition, % at 20 µM; actives 2.2% (n = 330,000); AID 463190, 2010;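 active means inhibition of at least 40%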;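 further: mutant grown at 25 °C; 0% = DMSO wells with yeast and 100% = wells holding no yeast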
TIM10 conf = growth inhibitors of wild-type TIM10 yeast, confirmation, counter-screen for tim10-1 synthetic lethality project, single concentration, luminescence, S. cerevisiae | shares compounds with TIM10 inh | S. cerevisiae tim10 strain growth, BacTiter-Glo luminescence, 24 h | inhibition, % at 10 µM | actives 63% (n = 4,600) | AID 463215, 2010;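 active means inhibition of yeast growth at or above a set limit in either of two replicates at 10 µM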;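 further: this counterscreen used the strain with wild-type TIM10; 0% = yeast with DMSO and 100% = medium wells lacking yeast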
* = called active by the depositor.

How did CCCC(=O)N1CCN(c2ccc(NC(=O)c3cccs3)cc2Cl)CC1 do in these assays?
TIM10 inh: 46.3*; PfHsp90 set2: 3.8; NLRP3 yeast inh: 44.8; SKKanGAS inh: 1.6; tim23-1 inh: 31.1; tim10-1 inh: 11.4; TIM10 conf: 16.8

How did O=[N+]([O-])c1ccc2c(OCc3nnc(-c4ccccc4Br)o3)ncnc2c1 do in these assays?
TIM10 inh: 44.6*; PfHsp90 set2: -55.6; NLRP3 yeast inh: 4.0; SKKanGAS inh: -1.9; tim23-1 inh: 32.5; tim10-1 inh: -20.9; TIM10 conf: 30.6*

How did CC12CCC(C(=O)N(CSC(=S)N/N=C\c3ccccc3)C1=O)C2(C)C (stereo unspecified) do in these assays?
TIM10 inh: 57.8*; PfHsp90 set2: -0.1; NLRP3 yeast inh: 22.2; SKKanGAS inh: 5.9; tim23-1 inh: 5.2; tim10-1 inh: 36.1; TIM10 conf: 50.4*

Results for Cc1c(Cl)cccc1NC(=S)NCc1ccccc1 ?
TIM10 inh: 46.1*; PfHsp90 set2: 3.6; NLRP3 yeast inh: 7.9; SKKanGAS inh: 27.7; tim23-1 inh: 27.8; tim10-1 inh: 30.4; TIM10 conf: 20.7

How did O=C(Nc1ccc(S(=O)(=O)N2CCCCCC2)cc1)c1ccc(Br)o1 do in these assays?
TIM10 inh: 55.7*; PfHsp90 set2: -43.4; NLRP3 yeast inh: 16.1; SKKanGAS inh: 9.5; tim23-1 inh: 40.2; tim10-1 inh: 39.6; TIM10 conf: 49.6*

How did CC(=O)Nc1ccccc1Nc1nc(NCCO)nc(N2CCCC2)n1 do in these assays?
TIM10 inh: 0.2; PfHsp90 set2: -0.2; NLRP3 yeast inh: 4.4; SKKanGAS inh: 0.6; tim23-1 inh: 9.5; tim10-1 inh: -2.3

Results for CC(C)(C)C(=O)/C(C#N)=C/c1cccs1 ?
TIM10 inh: -24.3; PfHsp90 set2: 1.6; NLRP3 yeast inh: 18.9; SKKanGAS inh: -5.2; tim23-1 inh: 17.7; tim10-1 inh: -10.1

How did CC#C[C@@H](CC)c1ccc2ccn(C)c2c1 do in these assays?
TIM10 inh: -2.1; PfHsp90 set2: 8.2; NLRP3 yeast inh: 14.9; tim23-1 inh: 6.1; tim10-1 inh: -7.8

How did COc1ccc(CNC(=O)CSc2cccc3cccnc23)cc1 do in these assays?
TIM10 inh: 50.9*; PfHsp90 set2: 2.4; NLRP3 yeast inh: -5.4; SKKanGAS inh: -6.0; tim23-1 inh: -0.4; tim10-1 inh: 13.7; TIM10 conf: 11.9

Results for CCOc1ccc(NC(=O)c2nn(C)c(C(=O)Nc3ccc(OCC)cc3)c2[N+](=O)[O-])cc1 ?
TIM10 inh: 93.5*; PfHsp90 set2: -15.4; NLRP3 yeast inh: 19.4; SKKanGAS inh: 42.1; tim23-1 inh: -1.9; tim10-1 inh: -15.1; TIM10 conf: -24.1

How did CC(C)(C)C(=O)Nc1cc(C(F)(F)F)ccc1N1CCOCC1 do in these assays?
TIM10 inh: 4.2; PfHsp90 set2: -26.4; NLRP3 yeast inh: -0.3; SKKanGAS inh: 0.4; tim23-1 inh: 2.8; tim10-1 inh: 9.6

Results for Cc1ccc(-c2cc(-c3ccc(C)cc3O)[nH]n2)cc1 ?
TIM10 inh: 33.4; PfHsp90 set2: -12.4; NLRP3 yeast inh: 22.4; SKKanGAS inh: 35.5; tim23-1 inh: 40.8; tim10-1 inh: 8.6

Results for O=C(CSc1nccc(=O)[nH]1)NN(c1ccccc1)c1ccccc1 ?
TIM10 inh: 4.3; PfHsp90 set2: 1.2; NLRP3 yeast inh: -10.6; SKKanGAS inh: 5.5; tim23-1 inh: 5.1; tim10-1 inh: 8.1

What do the screens show for `Cc1ccc(Cn2cnc3ccccc32)cc1C`?
TIM10 inh: 40.0*; PfHsp90 set2: 5.9; NLRP3 yeast inh: 40.2; SKKanGAS inh: 19.4; tim23-1 inh: 18.6; tim10-1 inh: 1.3; TIM10 conf: 20.5

What do the screens show for `COc1ccc(/C=C/C(=O)c2cc(Cl)ccc2O)c(OC)c1`?
TIM10 inh: 22.5; PfHsp90 set2: -7.7; NLRP3 yeast inh: 14.3; SKKanGAS inh: -0.5; tim23-1 inh: 32.0; tim10-1 inh: 18.6

Results for CNc1nnc(-c2cc3cc(Cl)ccc3oc2=O)s1 ?
TIM10 inh: 46.2*; NLRP3 yeast inh: 11.8; SKKanGAS inh: -0.5; tim23-1 inh: 23.1; tim10-1 inh: 17.7; TIM10 conf: 32.7*

What do the screens show for `CCCCCCC1NC(C(=O)O)CS1` (stereo unspecified)?
TIM10 inh: -3.9; PfHsp90 set2: -30.5; NLRP3 yeast inh: 11.6; SKKanGAS inh: 0.9; tim23-1 inh: 15.9; tim10-1 inh: 7.7

How did O=C(Nc1ccc(N2CCOCC2)cc1)c1cc(-n2cnnc2)ccc1Cl do in these assays?
TIM10 inh: 96.5*; PfHsp90 set2: -9.9; NLRP3 yeast inh: 5.9; SKKanGAS inh: 0.2; tim23-1 inh: -17.7; tim10-1 inh: -15.0; TIM10 conf: -8.7

How did O=C(NNC(=O)c1ccccc1Cl)c1cccs1 do in these assays?
TIM10 inh: -6.4; PfHsp90 set2: 11.4; NLRP3 yeast inh: -2.8; SKKanGAS inh: -3.5; tim23-1 inh: 3.4; tim10-1 inh: -2.6

Results for CCN1C[C@@H]2[C@@H]3C(=O)N(Cc4ccccc4)C(=O)[C@@H]3[C@](CC)(C1=O)N2C(=O)c1ccc(C(F)(F)F)cc1 ?
TIM10 inh: -3.9; PfHsp90 set2: 15.2; NLRP3 yeast inh: 11.9; tim23-1 inh: 12.3; tim10-1 inh: 5.6

Results for COc1ccccc1N1CCN(C(=O)c2cc(-c3ccc(C)cc3)on2)CC1 ?
TIM10 inh: 40.1*; PfHsp90 set2: -6.4; NLRP3 yeast inh: -5.0; SKKanGAS inh: -1.2; tim23-1 inh: 47.5; tim10-1 inh: 7.9; TIM10 conf: 35.8*

How did CC(=O)NC/C(C)=N\Nc1ccc([N+](=O)[O-])cc1 do in these assays?
TIM10 inh: 48.7*; PfHsp90 set2: -5.6; NLRP3 yeast inh: 23.4; SKKanGAS inh: 6.6; tim23-1 inh: 4.7; tim10-1 inh: 30.8; TIM10 conf: -33.2

How did Cc1ccc(Cl)cc1NC(=S)N1CCC(c2ccccc2)C1 (stereo unspecified) do in these assays?
TIM10 inh: 51.9*; PfHsp90 set2: 0.2; NLRP3 yeast inh: 25.6; SKKanGAS inh: -0.7; tim23-1 inh: 14.1; tim10-1 inh: 36.6; TIM10 conf: 37.4*

How did N#C/C(=N\Nc1cccc(C(F)(F)F)c1)C(=O)c1ccsc1 do in these assays?
TIM10 inh: -10.5; PfHsp90 set2: -31.4; NLRP3 yeast inh: 48.1; SKKanGAS inh: 32.6; tim23-1 inh: 28.5; tim10-1 inh: 39.3
